# Screens from PubChem BioAssay.
# D1 antagonist – blocks dopamine activation of the human D1 receptor; P21728; HEK293 TREx D1 cells, calcium flux, dopamine EC80; stronger effect = lower value; activity change, negative = inhibition, % at 10 µM; 360,000 compounds, 3.2% hits; in the data active = activity change below about -30%; note: % is set by controls: 0 for no effect and ±100 for the full control effect
# Target sequence (P21728 whole entry, looked up): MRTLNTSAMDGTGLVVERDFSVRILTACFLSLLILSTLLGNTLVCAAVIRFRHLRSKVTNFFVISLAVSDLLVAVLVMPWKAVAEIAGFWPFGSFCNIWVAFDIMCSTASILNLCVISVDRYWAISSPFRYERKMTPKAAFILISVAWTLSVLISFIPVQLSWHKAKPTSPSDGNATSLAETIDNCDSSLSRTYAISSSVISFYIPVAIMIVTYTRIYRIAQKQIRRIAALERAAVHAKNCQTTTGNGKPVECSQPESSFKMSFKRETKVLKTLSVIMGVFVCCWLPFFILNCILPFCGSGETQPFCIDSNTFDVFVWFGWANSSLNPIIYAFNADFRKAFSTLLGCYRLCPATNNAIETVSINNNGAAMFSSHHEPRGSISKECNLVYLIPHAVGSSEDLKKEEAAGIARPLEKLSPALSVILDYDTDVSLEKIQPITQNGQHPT
#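 Inducible Hek293 Trex D1 cells (tetracycline, overnight, 30 C). Calcium dye 30–90 min RT. Antagonist mode: EC80 dopamine added after 180 s compound read.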
# TRHR PAM – allosterically enhances the human TRH receptor | P34981 | TRHR cells, fluo-8 calcium fluorescence, EC20 TRH enhancement | enhancement, % at 2 µM | 360,000 compounds, 0.66% hits | AID 493056; in the data active = enhancement above about 30%; note: 0% is about no effect
#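 Enhancer read-out: after compound pinning and an initial kinetic agonist-mode read, an EC20 of TRH (10 nM final) was injected and fluo-8 calcium signal (Ex 480/Em 530) followed at 1 s/cycle for 100 cycles in TRHR-expressing cells.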
# TRHR agonist – activates the human TRH receptor | P34981 | TRHR cells, calcium flux fluo-8, FDSS agonist mode | activation, % at 2 µM | 360,000 compounds, 0.18% hits | AID 493084; note: 0% is about no effect
#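 Fluo-8-loaded TRHR cells; 10 s baseline, compound added, kinetic Ca2+ fluorescence read 1/s, agonist mode.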
# D1 ag – agonists of human D1 dopamine receptor | HEK293 T-REx D1 cells, calcium flux, agonist mode | activation, % at 2 µM | 360,000 compounds, 1% hits | P21728; note: 0% is about no effect
#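 Agonism was scored from calcium flux recorded over 180 s (1 read/s) after pintool compound addition, following a 10-cycle baseline. Cells were inducible force-coupled HEK293 TREx D1, plated overnight at 30 C and loaded with no-wash calcium dye.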
# D1 PAM – enhances dopamine response at the human D1 receptor. P21728. HEK293 TREx D1 cells, calcium flux, dopamine EC20 potentiation. potentiation, % at 10 µM. 360,000 compounds, 0.036% hits. AID 504651; in the data active = potentiation above about 30%; note: 0% is about no effect
# The depositor's hits bear a star; ! = not confirmed by another sample. Compounds with a hit are over-represented: about 4.6% of the library has one in this group of screens. Cut-off read from the data, not from the text of the source, unless noted: active = activation above about 30%; inactive = the rest.
SMILES,D1 antagonist,TRHR PAM,TRHR agonist,D1 ag,D1 PAM
COc1ccccc1NC(=O)NCCCN1CCN(c2cccc(Cl)c2)CC1,-69*,5,0,10,-5
COc1cccc(CNc2ccc(F)c([N+](=O)[O-])c2)c1O,-31*,-4,1,8,-8
CCOCCCNC(=O)Cn1nc(CC)n2c(cc3c(OC)cccc32)c1=O,-30*,4,0,1,-5
Cc1ccccc1C(=O)Nc1ccc2c(c1)CCCN2C(=O)c1cccs1,-37*!,-6,-1,5,-6
Cc1ccc(N2C(S)=C(C#N)C(=O)NC2c2ccco2)cc1 (stereo not given),-47*,1,0,2,-6
COc1ccc(Nc2nc(C#N)nc(NC3CCCC3)n2)cc1,-36*,-1,-3,0,-1
Cc1cc(C)c(NC(=O)Nc2ccc3snnc3c2)c(C)c1,-29,8,2,29,-3
COc1cc(OC)cc(C(=O)N[C@H](C(=O)Nc2ccc3c(c2)OCO3)C(C)C)c1,-33*,1,2,3,2
COc1ccc(C(=O)N2CCN(CCc3ccccn3)CC2)cc1,-46*!,19,0,50*!,6
CN(C)c1ccc(/C=C/C=N/Nc2nc(N3CCOCC3)nc(N3CCOCC3)n2)cc1,-35*,8,1,-1,-8
CS(=O)(=O)N1CCc2cc(C(=O)N3CCN(c4ccccc4)CC3)ccc21,-65*!,-6,-1,-1,-3
CC(=O)N1N=C(c2cccc(Cl)c2)OC1c1ccc(C(C)C)cc1 (stereo not given),1,3,1,4,-4
COc1ccc(S(=O)(=O)Nc2cc(Cl)ccc2-n2cncn2)cc1,-62*,6,1,0,-1
Cc1ccc(C2(C)NC(=O)N(CC(=O)c3ccc4c(c3)OCCO4)C2=O)cc1 (stereo not given),-43*,-2,1,9,-4
COc1cc(NC(=O)CCCOc2cc(=O)n(C)c3ccccc23)cc(OC)c1OC,3,14,1,3,-2
CN1CCN(C(=O)c2cc(COc3ccccc3)on2)[C@@H](c2ccccc2)C1,3,3,1,6,-2
CCCn1c(N)c(N2CCCCC2)c(=O)n(CC(=O)Nc2ccc(OC(F)(F)F)cc2)c1=O,-30*,13,0,0,4
Cc1ccc(S(=O)(=O)Nc2cc(C)on2)cc1,2,-6,-1,2,0
CC1Sc2ccc(S(=O)(=O)N3CCC(C(=O)NCCc4ccccc4)CC3)cc2NC1=O (stereo not given),-7,-4,0,8,-4
Cc1ccc2nc(SCC(=O)NCc3ccc(F)cc3)[nH]c2c1,-45*,1,-2,51*,-9
COc1cn(CC(=O)Nc2ccc(C)cc2)c(CN2CCCCC2)cc1=O,-46*,2,0,3,-2
COCC(=O)NC1CCN(CC(=O)Nc2ccc(OC)cc2[N+](=O)[O-])CC1,-38*,6,-1,0,-2
CCC1CN(C(=O)N2CCC(C(=O)NCCc3ccc(Cl)cc3)CC2)c2ccccc2O1 (stereo not given),2,2,0,2,7
CN(C)CCCN(C(=O)c1ccc2c(c1)OCCO2)c1nc2ccc(Cl)cc2s1,-23,21,3,33*,-3
COc1ccccc1Nc1nn2c(=O)c3ccc(C(=O)NC4CCCCC4)cc3nc2s1,3,5,1,1,-1
SMILES,D1 antagonist,TRHR PAM,TRHR agonist,D1 ag,D1 PAM
O=C(CSc1ccc(-c2ccc(Cl)cc2)nn1)Nc1ccc2c(c1)OCCO2,-31*,8,0,1,-7
CN(C)c1ccc(C(=O)NN2C(=O)c3ccccc3C2=O)cc1,-32*,0,0,0,-4
CCN(CC)CCCNC(=O)CSc1nc(-c2ccc(OC)cc2)cc(C(F)(F)F)n1,-8,-1,0,3,-6
CCC(CC)C(=O)Nc1cccc(C(=O)N2CCOCC2)c1,-32*,2,0,2,0
O=C(Nc1sc2c(c1C(=O)O)CCCCC2)c1ccccc1F,0,-1,0,1,5
Cc1ccc(NC(=O)CN2C=NS(=O)(=O)c3ccccc32)c(C)c1,7,2,0,2,0
Cc1ccc([N+](=O)[O-])cc1S(=O)(=O)Nc1cccc(-c2ccc(N3CCOCC3)nn2)c1,-3,0,1,3,-2
COc1ccccc1N(CC(=O)NCCSCc1ccc(C)cc1)S(=O)(=O)c1ccccc1,-32*,-5,4,26,1
COc1ccc(-c2noc(COc3ccc4ccccc4c3Br)n2)cc1OC,11,4,-2,0,-5
Cc1oc(-c2ccccc2)nc1C(=O)OCC(=O)NC(C)c1ccccc1 (stereo not given),-4,8,-1,0,10
Cc1ccc2cc(CCNC(=O)c3cccc([N+](=O)[O-])c3)c(=O)[nH]c2c1,-15,-4,0,1,4
Cc1ccnc2nc(C(=O)NC3CCCc4ccccc43)nn12 (stereo not given),-52*,1,-1,3,-1
COc1cccc(OCCn2cc(C(C)=O)c3ccccc32)c1,-32*,-9,0,23,-1
CC1Cc2ccccc2N1Cc1cc(=O)c(OCC(=O)Nc2ccccc2)co1 (stereo not given),-33*,1,0,3,-4
CCOC(=O)c1c(C)n(-c2ccccc2)c2ccc(OC(=O)c3ccc(OCC)c(OCC)c3)cc12,4,-3,2,6,0
Cc1cc(C)c2c(CC(=O)Nc3ccc(S(=O)(=O)Nc4ncccn4)cc3)coc2c1,-3,-1,0,2,0
COc1ccc(Oc2c(O)c3ccccc3n(C)c2=O)cc1,-45*,6,0,2,-2
CCOC(=O)N1CCN(CCC(=O)c2ccc(Cl)cc2)CC1,-8,-2,0,3,0
Cc1c(C(=N)C(C#N)C#N)c(=N)oc2c1ccc1ccccc12,-41*,3,0,2,5
Cc1ccc(C(=O)c2sc(Nc3ccccc3)c(C#N)c2N)cc1,11,7,1,2,-5
CC(=O)c1cc(-c2ccccc2)n(CCC(=O)Nc2ccc(C(C)C)cc2)c1C,-20,-2,5,63*,-8
O=C(CN1C(=O)COc2ccc(S(=O)(=O)N3CCOCC3)cc21)N1CCN(c2ccccc2)CC1,3,2,-2,1,2
CCOc1ccccc1NC(=O)Cn1c(=O)n(Cc2ccccc2)c(=O)c2cccnc21,-4,1,-1,-1,-4
COc1ccc(/C(C)=N/N=C2/NC(=O)CC(C(=O)O)S2)cc1 (stereo not given),-6,-3,0,1,-4
